Reference: PubChem BioAssay (EPA / NIEHS)
“And” between values parts separate entries of the source, which are not always exact repeats. Equal values may be shown once. The source holds several records for some structures; these can differ, active in one and inactive in another. The source made the active and inactive calls. The calls were made as follows: active = hit-call score of the fitted dose curve at least 0.9, where 1 is the maximum; inactive = score below 0.9.

These compounds were tested on Epidermal growth factor receptor (EGFR), EGFR (gene 1956) (assay: BSK_hDFCGF_EGFR: BioMAP Diversity Plus: hDFCGF Assay for Epidermal growth factor receptor (EGFR) Biomarker Activity (AID 2283057)). Conditions: primary human foreskin fibroblasts; actives raise or lower the signal.
Procedure: BSK_hDFCGF is a cell-based, multiplexed-readout assay that uses foreskin fibroblast, a human skin primary cell, with measurements taken at 24 hours after chemical dosing in a 96-well plate.BSK_hDFCGF_EGFR is an assay component measured in the BSK_hDFCGF assay. It measures EGFR antibody related to regulation of gene expression using ELISA technology.Data from the assay component BSK_hDFCGF_EGFR was analyzed into 1 assay endpoint. This assay endpoint, BSK_hDFCGF_EGFR, was analyzed with bidirectional fitting relative to DMSO as the negative control and baseline of activity. Using a type of binding reporter, gain or loss-of-signal activity can be used to understand changes in the signaling as they relate to the gene EGFR. Furthermore, this assay endpoint can be referred to as a primary readout, because this assay has produced multiple assay endpoints where this one serves a signaling function. To generalize the intended target to other relatable targets, this assay endpoint is annotated to the kinase intended target family, where the subfamily is receptor tyrosine kinase.
The levels of cell surface (or secreted, indicated by the prefix "s") biomarker endpoints were measured by ELISA. Overt cytotoxicity to cells in confluent adherent cultures (all systems other than the BT system) was assessed by measuring total protein levels using sulforhodamine B (SRB) staining in parallel cultures at the time of biomarker measurements, indicated as SRB endpoints. For proliferation assays for adherent cell types, individual cell types are cultured at sub-confluence and relative cell numbers quantified by SRB staining at time points optimized for each system (48 h: 3C and CASM3C systems; 72 h: BT and HDF3CGF systems; 96 h: SAg system). SRB was performed by staining cells with 0.1% SRB after fixation with 10% TCA and reading wells at 560 nm.Viability and proliferation of PBMC (T cells) was quantified by Alamar Blue reduction for the SAg and BT systems. For PBMC viability (referred to as PBMC Cytotoxicity within the assay endpoint names), cells were plated (75,000/well in a 96-well plate) and then chemical samples added for 1 h before addition of activators, SEB and TSST-1 (20 ng/mL final concentration each). Cells were incubated for 90 h. Then, Alamar Blue (20 uL/well) (Invitrogen, Cat DAL1100) was added for 6 h, and the plates were read with a fluorescence microplate reader at 546/580 nm (excitation/emission). For PBMC proliferation, cells were plated and activated as above but incubated for only 16 h prior to addition of Alamar Blue. Plates were read after 6 h.

SMILES | outcome | AC50
C1=Cc2cccc3cccc1c23 | inactive | –
CCNS(=O)(=O)C(F)(F)C(F)(F)C(F)(F)C(F)(F)C(F)(F)C(F)(F)C(F)(F)C(F)(F)F | inactive | 31.3 µM (active) and 48.5 µM (active)
CC(C)(C)C(O)(CCc1ccc(Cl)cc1)Cn1cncn1 (stereo not given) | inactive | –
Nc1ccc(Cl)cc1N | inactive | –
OCCOCCO | inactive | –
[Cl-].[Cl-].[Hg+2] | inactive | –
Nc1ccc(Oc2ccc(N)cc2)cc1 | inactive | –
CN(C)c1ccccc1 | inactive | –
CCOC(=O)[C@]1(c2ccccc2)Oc2ccccc2[C@@H]1N | inactive | –
Clc1ccc(C(c2ccc(Cl)cc2)C(Cl)Cl)cc1 | inactive | –
Cc1cc(N=Nc2ccccc2C)ccc1N | inactive | –
CCC[CH2][Sn]([Cl])([CH2]CCC)[CH2]CCC | inactive | –
OCCCBr | inactive | –
CC(C)COC(=O)c1ccccc1C(=O)OCC(C)C | inactive | –
Nc1ccc([N+](=O)[O-])cc1 | inactive | –
Cc1ccc(N)cc1 | inactive | –
COC(=O)c1ccccc1N | inactive | –
Oc1ccccc1Cl | inactive | –
O=Cc1ccco1 | inactive | –
CCOc1cccc(C2(N3CCN(c4ccccc4)CC3)CCC(C)CC2)c1 (stereo not given) | inactive | –

SMILES | outcome | AC50
CC(C)(OOC(C)(C)c1ccccc1)c1ccccc1 | inactive | –
C=CCc1ccc2c(c1)OCO2 | inactive | –
CCN(CC)N=O | inactive | –
c1ccc2c(c1)oc1ccccc12 | inactive | –
CCCSC(=O)N(CCC)CCC | inactive | –
Cc1ccc(N)c(N)c1 | inactive | –
CC(C)(O)c1cnn2c(-c3ccc(F)c(-c4c(F)cccc4C#N)c3)cnc2n1 | inactive | –
c1ccc(C2CO2)cc1 (stereo not given) | inactive | –
C[N+](C)(C)CC1CO1 (stereo not given) | inactive | –
Cn1cc(-c2ccccc2)c(=O)c(-c2cccc(C(F)(F)F)c2)c1 | inactive | –
O=C(Oc1ccc(Br)cc1)N1CCN2CCC1CC2 | inactive | –
CCCCCOC(=O)c1ccccc1C(=O)OCCCCC | inactive | –
CCCCOC(=O)c1ccccc1C(=O)OCc1ccccc1 | inactive | –
O=C(N[C@H](c1ccccc1)[C@@H]1CN2CCC1CC2)c1c(Cl)ccc(C(F)(F)F)c1Cl | inactive | –
Clc1ccc(Cl)c(Cl)c1 | inactive | –
ClCCOCCCl | inactive | –
ClC1=C(Cl)C2(Cl)C3C(Cl)C=CC3C1(Cl)C2(Cl)Cl (stereo not given) | inactive | –
Oc1ccc2ccc3cccc4ccc1c2c34 | inactive | –
CN(C)[C@@H]1C(=O)C(C(N)=O)=C(O)[C@@]2(O)C(=O)C3=C(O)c4c(O)cccc4[C@@](C)(O)[C@H]3C[C@@H]12 | inactive | –
